Screening results (PubChem BioAssay)
LMP1 NFkB inh: reduces LMP1-driven NF-kappaB luciferase signal. LMP1-induced NF-kappaB luciferase reporter cells, luminescence. inhibition, % at 12.5 µM. hit rate 0.69% among 350,000. AID 504558; in the data active = inhibition above about 41%; inconclusive = no clear call, values can overlap the other calls
NSD2 inh: blocks human histone methyltransferase NSD2 | O96028 | NSD2 peptide methylation, AlphaScreen, 120 min | inhibition, % at 12.5 µM | hit rate 0.54% among 310,000; in the data active = inhibition above about 50%
Target sequence (O96028 whole entry, looked up): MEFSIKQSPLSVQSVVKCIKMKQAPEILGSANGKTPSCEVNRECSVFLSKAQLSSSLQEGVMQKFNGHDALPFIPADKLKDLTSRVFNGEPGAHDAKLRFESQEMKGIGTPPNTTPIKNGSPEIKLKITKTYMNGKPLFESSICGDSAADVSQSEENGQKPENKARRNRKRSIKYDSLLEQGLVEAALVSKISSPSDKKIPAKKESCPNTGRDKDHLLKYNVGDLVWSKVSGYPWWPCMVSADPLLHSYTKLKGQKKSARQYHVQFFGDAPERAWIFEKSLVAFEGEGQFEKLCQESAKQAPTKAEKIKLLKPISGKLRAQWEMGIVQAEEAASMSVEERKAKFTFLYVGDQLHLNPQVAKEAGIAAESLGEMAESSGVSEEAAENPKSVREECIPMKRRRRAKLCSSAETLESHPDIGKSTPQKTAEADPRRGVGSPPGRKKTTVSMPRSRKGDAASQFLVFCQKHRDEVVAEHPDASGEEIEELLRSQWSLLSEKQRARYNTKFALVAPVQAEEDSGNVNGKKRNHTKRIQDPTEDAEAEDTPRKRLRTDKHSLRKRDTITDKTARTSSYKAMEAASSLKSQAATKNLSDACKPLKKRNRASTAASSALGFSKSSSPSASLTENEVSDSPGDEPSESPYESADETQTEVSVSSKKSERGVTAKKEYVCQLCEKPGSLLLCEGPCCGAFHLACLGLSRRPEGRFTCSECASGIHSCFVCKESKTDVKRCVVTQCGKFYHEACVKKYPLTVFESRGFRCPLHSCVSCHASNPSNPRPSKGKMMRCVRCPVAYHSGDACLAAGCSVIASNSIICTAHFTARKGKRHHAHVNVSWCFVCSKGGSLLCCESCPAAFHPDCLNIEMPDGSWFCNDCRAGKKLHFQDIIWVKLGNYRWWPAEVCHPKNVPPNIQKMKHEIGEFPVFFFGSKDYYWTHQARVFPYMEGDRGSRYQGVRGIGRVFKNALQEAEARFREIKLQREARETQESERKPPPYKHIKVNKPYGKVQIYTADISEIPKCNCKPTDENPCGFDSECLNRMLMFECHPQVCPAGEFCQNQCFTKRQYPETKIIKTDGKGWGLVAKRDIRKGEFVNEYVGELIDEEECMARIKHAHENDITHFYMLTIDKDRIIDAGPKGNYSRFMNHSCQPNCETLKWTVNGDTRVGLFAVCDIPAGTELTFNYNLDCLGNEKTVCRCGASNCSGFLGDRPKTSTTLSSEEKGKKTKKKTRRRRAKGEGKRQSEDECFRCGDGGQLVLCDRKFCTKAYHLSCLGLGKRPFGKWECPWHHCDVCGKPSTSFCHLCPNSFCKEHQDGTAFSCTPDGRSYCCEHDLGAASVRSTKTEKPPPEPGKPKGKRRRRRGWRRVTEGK
Env fusion inh: HIV envelope-mediated fusion inhibition; inhibition, % at 12.3 µM; hit rate 1.1% among 360,000; HeLa-JRFL Env/CEM21 cell fusion, luciferase;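 active = mean replicate inhibition score of at least 50 and every replicate individually at or above 50; inconclusive = only one of the two criteria met; inactive = mean below 50 and not all replicates reaching 50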
PAX8 reporter: lowers PAX8-driven luciferase in RMG-I cells | hit rate 1.2% among 360,000 | inhibition, % at 12.6 µM | AID 652154 | RMG-I TPO-luciferase reporter, SteadyGlo, 24 h;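 active = mean replicate inhibition at least 60% with every replicate also reaching 60%; inconclusive = only one of the two criteria is met; inactive = mean below 60% and not all replicates reaching 60%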;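 also: luciferase light reporting Pax8 driven TPO promoter activity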
N-glyco inh: blocks N-linked glycosylation in D54 reporter cells | D54 ERlucT glycosylation luciferase reporter, 24 h; percent of 100 nM tunicamycin response | reporter increase, % at 12.5 µM | hit rate 0.23% among 360,000;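 active = mean luciferase reporter signal, scaled so untreated is 0 and the glycosylation-blocking control 100, at or above a set limit in every replicate; inconclusive = mean reaches the limit but not every replicate does; inactive = mean below the limit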;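 also: luciferase carries N-glycosylation sites so blocking glycosylation raises the light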
Shn3 inh set2: reduces Shn3 3'UTR luciferase signal in osteoblasts | hit rate 0.52% among 360,000 | Clone20 osteoblast Shn3 3'UTR firefly luciferase, 24 h | inhibition, % at 12.5 µM;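 active = mean inhibition of at least 75% with every replicate also reaching 75%; inconclusive = mean inhibition at least 75% but some replicate below; inactive = mean inhibition below 75%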
Hits are given with their value; [ ] = another dose, or the depositor's remark. This is a sample that favours compounds with a hit; in the whole collection about 2.8% have one here.

How did COc1cccc(CNC(=O)C[C@@H]2C=C[C@H](NC(=O)C3CC3)[C@H](CO)O2)c1 do in these assays?
Env fusion inh: inactive; PAX8 reporter: inactive

Results for COc1ccc(S(=O)(=O)Nc2ccc3c(c2)CC(=O)N([C@@H](C)CO)C[C@H](C)[C@@H](CN(C)Cc2ccncc2)O3)cc1 ?
PAX8 reporter: inactive

How did Oc1c(N=Nc2ccccn2)ccc2ccccc12 do in these assays?
LMP1 NFkB inh: 48.3; NSD2 inh: inactive; Env fusion inh: inactive; PAX8 reporter: inactive; N-glyco inh: inactive; Shn3 inh set2: inactive

What do the screens show for `COc1ccc(Nc2oc(COc3ccc(Cl)cc3)nc2C#N)cc1`?
LMP1 NFkB inh: 46.1; NSD2 inh: inactive; Env fusion inh: 84.4; PAX8 reporter: inactive; N-glyco inh: inactive; Shn3 inh set2: inactive

What do the screens show for `CS(=O)(=O)c1ccc(C(=O)OCC(=O)N2CCN(CCC3CCCCC3)CC2)cc1[N+](=O)[O-]`?
Env fusion inh: inactive; PAX8 reporter: 105; N-glyco inh: inactive; Shn3 inh set2: 96

What do the screens show for `COCCn1c(C)cc(C2=NNC(=Nc3ccccc3F)SC2)c1C`?
LMP1 NFkB inh: 64; Env fusion inh: inactive; N-glyco inh: inactive; Shn3 inh set2: inactive

How did O=C(N[C@@H]1CC[C@@H](CCNS(=O)(=O)c2ccc(F)cc2)O[C@@H]1CO)C1CCCC1 do in these assays?
Env fusion inh: inactive; PAX8 reporter: inactive

What do the screens show for `CCCCCCCCCCOC(=O)Cn1c(COc2ccccc2)[n+](C)c2ccccc21`?
LMP1 NFkB inh: inactive; NSD2 inh: inactive; Env fusion inh: inactive; PAX8 reporter: 71; N-glyco inh: inactive; Shn3 inh set2: inconclusive

What do the screens show for `Nn1cnnc1SCC(=O)Nc1ccc(C2CCCCC2)cc1`?
LMP1 NFkB inh: inactive; N-glyco inh: inactive; Shn3 inh set2: inactive

Results for O=C(NCc1ccc(OC(F)(F)F)cc1)C1CC(c2c(Cl)cccc2Cl)=NO1 (stereo not given) ?
LMP1 NFkB inh: 41.3; Env fusion inh: inactive; PAX8 reporter: inactive; N-glyco inh: inactive; Shn3 inh set2: inactive

How did Cn1c(=O)n(C)c2cc(NC(=O)CCl)ccc21 do in these assays?
LMP1 NFkB inh: inactive; NSD2 inh: inactive; Env fusion inh: inactive; PAX8 reporter: inactive; N-glyco inh: 82; Shn3 inh set2: inactive

What do the screens show for `O=C(c1cnccn1)N1C[C@H]2[C@@H](c3ccccc31)[C@@H](CO)N2Cc1ccc2c(c1)OCO2`?
PAX8 reporter: inactive

Results for CCOc1ccc(N(CC(=O)Nc2ccccc2OCC)S(=O)(=O)c2c(C)noc2C)cc1 ?
LMP1 NFkB inh: inactive; NSD2 inh: inactive; Env fusion inh: inactive; PAX8 reporter: 80; N-glyco inh: inactive; Shn3 inh set2: inactive

What do the screens show for `O=C(C[C@H]1C=C[C@@H](NS(=O)(=O)c2ccc(F)cc2)[C@H](CO)O1)NCc1ccc(Cl)c(Cl)c1`?
Env fusion inh: inactive; PAX8 reporter: inactive

What do the screens show for `COc1cccc(-c2cnc3c(NC=O)cc(-c4ccc(S(C)(=O)=O)cc4)cn23)c1`?
NSD2 inh: inactive; Env fusion inh: inactive; PAX8 reporter: inactive; N-glyco inh: inactive; Shn3 inh set2: inactive

What do the screens show for `O=C(C[C@@H]1C=C[C@@H](NC(=O)Nc2ccc(C(F)(F)F)cc2)[C@H](CO)O1)NCc1cccc(F)c1`?
Env fusion inh: inactive; PAX8 reporter: inactive

What do the screens show for `CCN(C[C@H]1N[C@@](C)(C(=O)OC)[C@H]2C(=O)N(Cc3ccccc3)C(=O)[C@@H]12)S(=O)(=O)c1ccc(C)cc1`?
LMP1 NFkB inh: inactive; Env fusion inh: 69; PAX8 reporter: inactive; N-glyco inh: inactive; Shn3 inh set2: inactive

Results for O=C1CN(S(=O)(=O)Cc2ccccc2)C[C@@H]2[C@H](c3ccc(C#Cc4ccc(F)cc4)cc3)[C@@H](CO)N12 ?
PAX8 reporter: inactive

What do the screens show for `COc1ccc(NC(=O)Nc2ccc3c(c2)C(=O)N([C@@H](C)CO)C[C@H](C)[C@H](CN(C)CC2CCCCC2)OCCCC[C@H](C)O3)cc1`?
Env fusion inh: 55[16.7 µM]; PAX8 reporter: inactive

How did COc1ccccc1-c1cnc2c(c1)C(=O)N([C@H](C)CO)C[C@H](C)[C@@H](CN(C)Cc1cncnc1)O2 do in these assays?
Env fusion inh: inactive

Results for O=C(OCC(=O)N1CCN(c2ccccc2)CC1)c1cccc([N+](=O)[O-])c1 ?
LMP1 NFkB inh: inactive; NSD2 inh: inactive; Env fusion inh: 71; PAX8 reporter: inactive; N-glyco inh: inactive; Shn3 inh set2: inactive

How did Cc1cc(C)cc(-n2ncc3c2CCCC3NC(=O)c2cc(C)n(C)n2)c1 (stereo not given) do in these assays?
LMP1 NFkB inh: inactive; NSD2 inh: inactive; Env fusion inh: inactive; PAX8 reporter: inactive; N-glyco inh: inactive; Shn3 inh set2: inactive

How did O=C(C[C@@H]1C/C=C/CC[C@H](Cc2ccc(F)cc2)C(=O)O[C@H](c2ccccc2)CNC1=O)NCCO do in these assays?
LMP1 NFkB inh: inactive; Env fusion inh: 66.9; PAX8 reporter: inactive; N-glyco inh: inactive; Shn3 inh set2: inactive

What do the screens show for `CC(C)(C)c1ccc(OCCC(=O)Nc2ccc(N3CCOCC3)cc2N2CCOCC2)cc1`?
LMP1 NFkB inh: inactive; NSD2 inh: inactive; Env fusion inh: 68.8; PAX8 reporter: inactive; N-glyco inh: inactive; Shn3 inh set2: inactive

Results for C[C@H](NC(=O)C[C@@H]1CC[C@@H](NC(=O)C2CC2)[C@H](CO)O1)c1ccccc1 ?
Env fusion inh: inactive; PAX8 reporter: inactive

Results for CCNC(=O)Nc1ccc2c(c1)C(=O)N(C)[C@@H]1CC[C@@H](CC(=O)NCc3ccccc3F)O[C@H]1CO2 ?
Env fusion inh: inactive; PAX8 reporter: inactive

Results for CCOC(=O)c1nc(NCc2ccccc2F)c2ccccc2n1 ?
LMP1 NFkB inh: 77.4; NSD2 inh: inactive; Env fusion inh: inactive; PAX8 reporter: inactive; N-glyco inh: inactive; Shn3 inh set2: inactive

How did NC(=O)N=Nc1c2[nH]c3ccccc3nc-2c2ccccc12 do in these assays?
LMP1 NFkB inh: inactive; NSD2 inh: inactive; Env fusion inh: inactive; PAX8 reporter: inactive; N-glyco inh: 94.2; Shn3 inh set2: inactive

Results for C[C@H](CO)N1C[C@H](C)[C@@H](CN(C)Cc2ccc(-c3ccccc3)cc2)Oc2cc(C#C[C@@H](C)O)ccc2S1(=O)=O ?
PAX8 reporter: 74.0

How did C[C@@H]1CCCCO[C@H](CN(C)C(=O)NC2CCCCC2)[C@H](C)CN([C@H](C)CO)C(=O)c2cc(NC(=O)Nc3ccc(C(F)(F)F)cc3)ccc2O1 do in these assays?
Env fusion inh: inactive; PAX8 reporter: 73

How did O=C(CCCc1ccccc1)Nc1cccc(C(=O)O)c1 do in these assays?
LMP1 NFkB inh: 46; NSD2 inh: inactive; Env fusion inh: inactive; PAX8 reporter: inactive; N-glyco inh: inactive; Shn3 inh set2: inactive

How did COc1ccc(CN(C)C[C@H]2Oc3ccc(NC(=O)C4CC4)cc3C(=O)N([C@@H](C)CO)C[C@@H]2C)cc1 do in these assays?
Env fusion inh: inactive
